A short description of assay [1]: inhibitors of TNFa-induced NFkB p65 translocation, primary screen, imaging, HUVEC, MLSMR starter and 10KST1 sets (AID 438;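 active = inhibition above 20% together with a positive visual image hit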;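 note: compound added about 3h40 before a 20 min TNFalpha stimulation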;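 for inhibition: signal is the nuclear over cytoplasmic p65 intensity ratio per well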). The following applies: HUVEC TNFa-induced p65 nuclear translocation; cell count: measured here: nuclei count (cytotoxicity indicator), at 2.08 µM; inhibition: at 2 µM, stronger effect = higher value, 0% TNFa-plus-vehicle, 100% no-TNFa wells.
Assay [2] in a line: inhibitors of mutant huntingtin aggregation, primary screen, imaging, exon1htt(103Q)mCFP cells, high-content imaging (AID 483;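 active = visual image review flags a hit and inhibition of aggregation exceeds 20%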;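 note: compound exposure lasted 3 days before fixation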;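 for nuclei count: percent of the per-plate median nuclei count of sample wells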). The following applies: exon1htt(103Q)mCFP cell line, aggregate imaging, at 2 µM; inhibition of aggregation: stronger effect = higher value; nuclei count: measured here: cell count, toxicity.
Assay [3] in a line: inhibitors of E-selectin induction by TNFa, primary screen, imaging, HUVEC, immunofluorescence, MLSMR starter and 10KST1 sets (AID 487;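 active = visually confirmed hit in the image check and inhibition above 20%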;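 for inhibition: signal is fraction of cell area covered by stained E-selectin grains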;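 for nuclei count: 100% = median nuclei count of all wells on the same plate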). Particulars: HUVEC TNFalpha-induced E-selectin immunofluorescence imaging, at 2 µM; inhibition: stronger effect = higher value; nuclei count: measured here: cell number, toxicity.
The target of assay [4] is Voltage-gated potassium channel subunit beta-2 (Rattus norvegicus) (UniProt P62483). As to the kind of experiment: KvBeta enzyme negative modulators, primary screen, biochemical, NADPH fluorescence (AID 622;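 active = fluorescence slope higher than the sample average by over 3 SD, cut at about -0.22 in these data, passing the limit was not always enough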;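 note: slope of raw intensity against log time taken from 70 to 1610 s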). Particulars: recombinant KvBeta, 4-cyanobenzaldehyde reduction, at 10 µM, stronger effect = higher value.
Voltage-gated potassium channel subunit beta-2 (Rattus norvegicus), sequence (P62483 whole entry, looked up): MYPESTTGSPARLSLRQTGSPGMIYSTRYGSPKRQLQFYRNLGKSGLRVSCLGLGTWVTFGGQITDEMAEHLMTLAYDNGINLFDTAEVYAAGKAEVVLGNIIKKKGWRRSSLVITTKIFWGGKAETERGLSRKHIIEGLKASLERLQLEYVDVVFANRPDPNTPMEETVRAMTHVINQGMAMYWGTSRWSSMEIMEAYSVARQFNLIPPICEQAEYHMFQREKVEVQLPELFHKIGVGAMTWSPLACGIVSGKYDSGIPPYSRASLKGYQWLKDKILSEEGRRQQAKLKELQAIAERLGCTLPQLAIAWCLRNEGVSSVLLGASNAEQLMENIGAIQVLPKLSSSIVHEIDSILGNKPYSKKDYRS
Assay [5] shares this target. As to the kind of experiment: KvBeta positive modulators, primary screen, biochemical, NADPH fluorescence (AID 623;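 active = NADPH fluorescence slope more negative than the mean of all samples by about 3 SD, 99.7% confidence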;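 note: fluorescence intensity change per second fitted from 20 to 320 s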). The following applies: Recombinant KvBeta, NADPH fluorescence decrease slope, 10 min; at 10 µM; stronger effect = lower value.
The target in assay [6] is Alpha-2C adrenergic receptor (Homo sapiens) (UniProt P18825). As to the kind of experiment: modulators of alpha2C/GIRK thallium flux, primary screen, cell-based, HEK293 alpha2C/GIRK1/2 (AID 624).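 Note: slope of fluorescence ratio to pre-addition baseline per second over 15 to 24 s.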 Particulars: thallium flux BTC fluorescence, at 10 µM, actives lie on both sides.
Alpha-2C adrenergic receptor (Homo sapiens), sequence (P18825 whole entry, looked up): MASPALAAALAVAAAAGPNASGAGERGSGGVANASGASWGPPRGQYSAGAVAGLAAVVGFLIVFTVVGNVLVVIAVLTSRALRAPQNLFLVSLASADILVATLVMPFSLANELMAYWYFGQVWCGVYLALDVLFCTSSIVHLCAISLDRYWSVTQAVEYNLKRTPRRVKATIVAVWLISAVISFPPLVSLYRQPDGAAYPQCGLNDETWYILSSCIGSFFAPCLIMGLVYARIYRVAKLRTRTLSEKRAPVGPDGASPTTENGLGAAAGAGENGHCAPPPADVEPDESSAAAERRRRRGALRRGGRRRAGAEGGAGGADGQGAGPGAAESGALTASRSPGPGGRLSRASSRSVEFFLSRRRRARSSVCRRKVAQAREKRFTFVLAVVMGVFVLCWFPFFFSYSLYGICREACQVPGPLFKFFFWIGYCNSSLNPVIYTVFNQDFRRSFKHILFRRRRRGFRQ
Assay [7] is described as follows: inhibitors of Sendai virus-induced IRF3 signaling, primary screen, TLR/RLR signaling modifier project, cell-based, Sendai virus stimulus, luciferase, 10K MLSCN set (AID 602276;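 active = inhibition at or above 50% at 10 µM; inactive = inhibition below 50%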;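 note: firefly luciferase from ISG56 promoter only with Renilla not read in this screen; 0% = Sendai virus plus DMSO and 100% = medium plus DMSO without virus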). Particulars: HEK293 RL24 IRF3 luciferase reporter, at 10 µM, stronger effect = higher value. A general note: A reporter such as luciferase makes a cellular process visible.
Assay [8] in a line: inhibitors of poly I:C-induced TLR3 signaling, primary screen, cell-based, poly I:C stimulus, luciferase, 10K MLSCN set (AID 602277;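 active = inhibition of the reporter signal at or above 50%; inactive = inhibition below 50%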). Particulars: HEK293-TLR3 RL24 IRF3 luciferase reporter, at 10 µM, stronger effect = higher value.

Active and inactive are the calls of the source.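 Rule for the calls, unless noted: active = fluorescence slope after compound addition differing from the mean of all screened samples at 99.7% confidence, in either direction; inactive = the rest.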

By inhibition is commonly meant the relative decrease from the control value, in per cent.

With `CCCCOCCCNC(=O)COc1ccccc1`, in assay [1], the cell count worked out at 360. Further, the inhibition is -3.4% (inactive) in assay [1], -3.5% (inactive) in assay [3], 17.8% (inactive) in assay [7] and 29.4% (inactive) in assay [8]. The inhibition of aggregation in assay [2] was -12.1% (inactive). The nuclei count in assay [2] is 113%; in assay [3], 114%. Also, the fluorescence slope in assay [4] was -0.398 (inactive). In addition, in assay [5], the NADPH fluorescence slope is -6.8e-05 (inactive). Also, the slope in assay [6] was 0.00485 (inactive).

`Cc1nnc(NC(=O)c2ccccc2F)s1`: the cell count in assay [1] was found to be 421. Moreover, the inhibition was 6% (inactive) in assay [1], 6.9% (inactive) in assay [3], -6.19% (inactive) in assay [7] and -17.6% (inactive) in assay [8]. Moreover, the inhibition of aggregation in assay [2] is 14.2% (inactive). The figures for the nuclei count in assay [2] and in assay [3] were 103% and 125%, respectively. Besides, the fluorescence slope in assay [4] is -0.614 (inactive). For the same molecule, in assay [5], the NADPH fluorescence slope is 5.1e-06 (inactive). Moreover, in assay [6], the slope was 0.00652 (inactive).

For the molecule `COCCNC(=O)c1ccc(CS(=O)(=O)c2ccc(OC)cc2)o1`, in assay [1], the cell count turned out to be 636. For the same molecule, the inhibition was 4.1% (inactive) in assay [1], 5.3% (inactive) in assay [3], 9.76% (inactive) in assay [7] and 25.7% (inactive) in assay [8]. In assay [2], the inhibition of aggregation was -4.8% (inactive). In addition, the nuclei count in assay [2] was 96.8%; in assay [3], 124%. Also, the fluorescence slope in assay [4] was -0.583 (inactive). Besides, the NADPH fluorescence slope in assay [5] is -5.4e-05 (inactive). For the same molecule, the slope in assay [6] was 0.00675 (inactive).

`Cc1ccc2occ(CN3CCN(c4ccccc4)CC3)c(=O)c2c1`: in assay [1], the cell count was determined as 258. Moreover, the inhibition in assay [1] was -0.8% (inactive); in assay [3], -17% (inactive); in assay [7], 15.8% (inactive); in assay [8], 18.1% (inactive). Besides, the inhibition of aggregation in assay [2] is 14.3% (inactive). The nuclei count amounted to 81.9% in assay [2] and 93.3% in assay [3]. In addition, the fluorescence slope in assay [4] is -0.454 (inactive). The NADPH fluorescence slope in assay [5] was -1.6e-05 (inactive). The slope in assay [6] is 0.00585 (inactive).

Consider `O=c1oc2ccccc2c(O)c1CN1CCCCC1`, for which the cell count in assay [1] was 361. Moreover, the inhibition in assay [1] is 2.9% (inactive); in assay [3], -83.3% (inactive); in assay [7] it was 15.4% (inactive); in assay [8], 8.62% (inactive). Moreover, the inhibition of aggregation in assay [2] was 4.9% (inactive). For the same molecule, the nuclei count in assay [2] came to 48.1%; in assay [3], 117%. In assay [4], the fluorescence slope is -0.407 (inactive). For the same molecule, in assay [5], the NADPH fluorescence slope was -6.8e-05 (inactive). For the same molecule, the slope in assay [6] was 0.00535 (inactive).

Take `O=C1c2ccccc2C(=O)N1CCN1CCCCC1`: the cell count in assay [1] is 528. The inhibition in assay [1] is 0.3% (inactive); in assay [3], -58.5% (inactive); in assay [7] it was -8.79% (inactive); in assay [8] it was -2.11% (inactive). In addition, in assay [2], the inhibition of aggregation was -9.5% (inactive). Further, the results for the nuclei count in assay [2] and in assay [3] were 113% and 117%, respectively. Also, the fluorescence slope in assay [4] is -0.327 (inactive). In assay [5], the NADPH fluorescence slope is -5e-05 (inactive). In addition, the slope in assay [6] was 0.00644 (inactive).

Turning to `Cc1ccc(-c2nnc3c4ccccc4c(C)nn23)cc1S(=O)(=O)N1CCN(C)CC1`, in assay [1], the cell count was 640. Further, the inhibition in assay [1] is 7.2% (inactive); in assay [3], 11.3% (inactive); in assay [7], 13.3% (inactive); in assay [8] it was 30.7% (inactive). Further, the inhibition of aggregation in assay [2] was 3.8% (inactive). For the same molecule, the nuclei count in assay [2] is 96.2%; in assay [3] it was 81.2%. Also, the fluorescence slope in assay [4] is -0.592 (inactive). In addition, the NADPH fluorescence slope in assay [5] is -2.9e-05 (inactive). Further, in assay [6], the slope was 0.00436 (inactive).

Turning to `O=C(Nc1ccccc1C(=O)N1CCOCC1)c1cccc(S(=O)(=O)N2CCCC2)c1`, in assay [1], the cell count worked out at 440. The inhibition in assay [1] is -5.3% (inactive); in assay [3] it was -138% (inactive); in assay [7], 2.51% (inactive); in assay [8], 22.9% (inactive). The inhibition of aggregation in assay [2] was 0.3% (inactive). The nuclei count in assay [2] turned out to be 92.3%; in assay [3] it was 118%. Moreover, in assay [4], the fluorescence slope was -0.455 (inactive). The NADPH fluorescence slope in assay [5] was 4.9e-06 (inactive). Moreover, the slope in assay [6] is 0.00695 (inactive).

As to `CC(=O)Nc1ccc(S(=O)(=O)N2CCN(c3cc(C)nc4ccccc34)CC2)cc1`, the cell count in assay [1] turned out to be 730. Moreover, the inhibition in assay [1] was -9.1% (inactive); in assay [3] it was -87.3% (inactive); in assay [7], 5.87% (inactive); in assay [8] it was 13.2% (inactive). Moreover, the inhibition of aggregation in assay [2] is 35.3% (inactive). Moreover, the nuclei count came to 123% in assay [2] and 120% in assay [3]. Also, the fluorescence slope in assay [4] is -0.31 (inactive). The NADPH fluorescence slope in assay [5] was -7.9e-05 (inactive). Besides, the slope in assay [6] is 0.00466 (inactive).

`O=c1c2[nH]c3cccc(Cl)c3c2ncn1CCN1CCCCC1`: the cell count in assay [1] worked out at 300. For the same molecule, the inhibition is -2.8% (inactive) in assay [1], -0.5% (inactive) in assay [3], 16.5% (inactive) in assay [7] and 27.2% (inactive) in assay [8]. Also, the inhibition of aggregation in assay [2] is -4.9% (inactive). Also, the nuclei count was determined as 89% in assay [2] and 106% in assay [3]. The fluorescence slope in assay [4] was -0.618 (inactive). The NADPH fluorescence slope in assay [5] is -2.5e-05 (inactive). Besides, the slope in assay [6] is 0.00476 (inactive).

Turning to `COCCOC(=O)C1=C(N)OC2=C(C(=O)CC(C)(C)C2)C1c1cccnc1` (centres undefined), in assay [1], the cell count came out at 662. Further, the inhibition in assay [1] is 4.8% (inactive); in assay [3], 22.6% (inactive); in assay [7], -8.98% (inactive); in assay [8], 19% (inactive). In addition, the inhibition of aggregation in assay [2] was 9.7% (inactive). Also, the nuclei count in assay [2] was 139%; in assay [3] it was 112%. Besides, the fluorescence slope in assay [4] is -0.452 (inactive). In assay [5], the NADPH fluorescence slope is -4.3e-05 (inactive). Besides, in assay [6], the slope is 0.00687 (inactive).

As to `Cn1c(=O)c2c(-c3ccncc3)c3c(nc2n(C)c1=O)-c1ccccc1C3=O`, the cell count in assay [1] was 637. The inhibition in assay [1] is 0% (inactive); in assay [3], -113% (inactive); in assay [7], 14.2% (inactive); in assay [8] it was 22.4% (inactive). Besides, the inhibition of aggregation in assay [2] was -3.3% (inactive). In addition, the nuclei count amounted to 98.9% in assay [2] and 136% in assay [3]. Also, the fluorescence slope in assay [4] is -0.497 (inactive). Besides, in assay [5], the NADPH fluorescence slope was 4.5e-05 (inactive). For the same molecule, the slope in assay [6] was 0.00591 (inactive).

For the molecule `O=C(CCCN1C(=O)c2ccccc2C1=O)NCc1cccnc1`, in assay [1], the cell count worked out at 709. Also, the inhibition is -7.1% (inactive) in assay [1], -120% (inactive) in assay [3], 8.03% (inactive) in assay [7] and 8.47% (inactive) in assay [8]. Also, the inhibition of aggregation in assay [2] is -4.8% (inactive). Also, the values for the nuclei count in assay [2] and in assay [3] were 102% and 134%, respectively. The fluorescence slope in assay [4] is -0.42 (inactive). Also, in assay [5], the NADPH fluorescence slope was -2.4e-06 (inactive). The slope in assay [6] was 0.00753 (inactive).

On to `CCCCn1c(CN2CCN(c3ccc(F)cc3)CC2)nc2c1c(=O)n(C)c(=O)n2C`, for which, in assay [1], the cell count came to 574. In addition, the inhibition in assay [1] was 14.4% (inactive); in assay [3] it was -6.8% (inactive); in assay [7] it was 1.37% (inactive); in assay [8] it was 3.77% (inactive). Further, in assay [2], the inhibition of aggregation is 1.3% (inactive). In addition, the nuclei count was 90.1% in assay [2] and 82.5% in assay [3]. Also, in assay [4], the fluorescence slope was -0.53 (inactive). In addition, in assay [5], the NADPH fluorescence slope was -3.3e-05 (inactive). Besides, the slope in assay [6] was 0.00657 (inactive).

For the origin of these results see PubChem BioAssay.
